# Compound activity as filed in PubChem BioAssay.
# MPTP inh: mitochondrial permeability transition pore inhibitors, primary screen, biochemical, isolated mouse mitochondria, absorbance. inhibition, % at 10 µM. Ca2+ swelling absorbance, 30 min. AID 602449, 2012. 360,000 tested, 1.4% active;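 active = inhibition of 50% or more, scaled per plate between neutral and stimulator controls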;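 note: 0% = DMSO wells given calcium and 100% = 1 mM EGTA wells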
# Mdm2 MdmX PPI: inhibitors of human Mdm2-MdmX association, primary screen, cell-based, luminescence, split luciferase, SaOS-2, uHTS; Protein Mdm4 (Homo sapiens) + E3 ubiquitin-protein ligase Mdm2 (Homo sapiens), …; SaOS-2 split-luciferase Mdm2/MdmX complementation; inhibition, % at 8 µM; 330,000 tested, 3% active;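 active = inhibition of at least 50% at 8 µM in the primary screen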
# TIM10 inh: growth inhibitors of isogenic TIM10 control yeast, primary screen, counter-screen for tim10-1 yeast inhibitor project, luminescence, uHTS; S. cerevisiae TIM10 strain growth, BacTiter-Glo luminescence, 24 h; inhibition, % at 10 µM; 330,000 tested, 1.4% active; AID 463195, 2010;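 active = inhibition of 40% or more at the single tested concentration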;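 note: wild-type TIM10 isogenic control strain grown at permissive 25 °C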
# tim23-1 inh: growth inhibitors of tim23-1 mutant yeast, primary screen, luminescence, uHTS; 330,000 tested, 1.3% active; inhibition, % at 20 µM; AID 463212, 2010; S. cerevisiae tim23-1 growth, BacTiter-Glo luminescence, 24 h;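 active = growth inhibition of the mutant yeast at or above 50%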;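 note: temperature-sensitive mutant grown at 25 °C; plate controls were DMSO-treated mutant yeast for no effect and medium wells lacking yeast for full effect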
# tim10-1 inh: growth inhibitors of tim10-1 mutant yeast, primary screen, luminescence, uHTS. S. cerevisiae tim10-1 ts strain growth, BacTiter-Glo, 24 h. inhibition, % at 20 µM. 330,000 tested, 2.2% active;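 active = inhibition of at least 40%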;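 note: mutant grown at 25 °C; 0% = DMSO wells with yeast and 100% = wells holding no yeast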
# Mdm2 MdmX conf: Mdm2-MdmX complex disruptors, retested hits, confirmation, luminescence, single concentration. 10,000 tested, 55% active. shares compounds with Mdm2 MdmX PPI. Mdm2-MdmX binding, luminescent assay. inhibition, % at 8 µM; in the data active = inhibition above about 40%
# Full FLuc ctr: full-length luciferase signal inhibition, confirmation, counter-screen for Mdm2/MdmX interaction inhibitor project, cell-based, single concentration, SaOS-2; SaOS-2 full-length luciferase counterscreen, luminescence; 6,200 tested, 77% active; inhibition, % at 8 µM; AID 504607, 2011; shares compounds with Mdm2 MdmX PPI;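 active = mean inhibition at 8 µM reaching about 37%, which flags the compound as non-specific, limit read from the data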;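 note: p53-null SaOS-2 cells with luciferase driven by a doxycycline-inducible promoter; compound on cells about two nights before reading with doxycycline added after day one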
# Starred values were filed as active, the others as inactive; . = no result shown. Most compounds without a hit are left out; they make up all but 6.3% or so of the library.
SMILES,MPTP inh,Mdm2 MdmX PPI,TIM10 inh,tim23-1 inh,tim10-1 inh,Mdm2 MdmX conf,Full FLuc ctr
O=[N+]([O-])c1cc(S(=O)(=O)Nc2cccc(Cl)c2)ccc1N/N=C/c1ccc(N2CCOCC2)cc1,8,84*,14,-3,16,3,.
COc1ccc(-c2cc(-c3cccnc3)c(C#N)c(N)n2)cc1,2,73*,-2,-21,14,9,.
NC(Cc1ccc(Cl)cc1)c1csc(NC(=O)NCC2CCCCC2)n1 (centres undefined),8,.,.,.,.,.,.
COCCn1c(SCC(=O)Nc2ccc(OC)cc2)nc2c(oc3ccccc32)c1=O,.,99*,7,-9,14,15,.
CCc1nc2c(OCC(=O)N3CCOCC3)cccn2c1N(C)C(=O)COc1ccccc1,0,.,.,.,.,.,.
Cc1ccc2c(=O)n3c(nc2c1)C(Cc1ccc(O)cc1)NC(=O)c1cccnc1-3 (centres undefined),-1,.,.,.,.,.,.
CC(C)CCNCC(O)CON=C1c2ccccc2-c2ccccc21 (centres undefined),18,95*,29,10,13,41*,69*
COc1ccc(OC)c(NC(=O)CSc2nnnn2-c2ccc3c(c2)OCO3)c1,-1,58*,-10,3,-4,30,.
CCN1CCN(/C=N/c2nc3c(s2)CCCC3)CC1,-1,57*,-22,-52,-14,73*,91*
COc1cc(OC)nc(Nc2nc(C(N)Cc3ccc(C(F)(F)F)cc3)cs2)n1 (centres undefined),8,.,.,.,.,.,.
CCOc1ccc(C(=O)O/N=C(\N)c2ccccn2)cc1OCC,-2,48,13,29,28,.,.
N/C(=N\OC(=O)c1ccc2ccccc2c1)c1ccc(Br)cc1,5,62*,13,9,28,47*,96*
CCCCCN1C=CC(=C2C(=O)c3ccccc3C2=O)C=C1,0,78*,16,22,14,83*,21
O=c1cc(-c2ccccc2)[nH]n1-c1nc2ccccc2[nH]1,2,95*,-38,-7,36,25,.
CSc1nc(-c2ccco2)nn1C(=O)c1ccc(C)cc1,0,8,20,31,34,.,.
O=C(N/N=C/c1ccccn1)c1cc(-c2ccccc2)nc2ccccc12,-3,71*,37,41,35,3,.
CCc1nc2ccc(C(=O)NCCNC(C)=O)cn2c1N(C)CCCc1ccccc1,-1,.,.,.,.,.,.
CC(C)c1ccc(NC(=O)[C@H](Cc2c[nH]c3ccccc23)NC(=O)[C@@H]2Cc3ccccc3CN2)cc1,38,96*,16,28,26,79*,23
CC(=O)N(C(C)=O)c1ccc2c(c1)OCCO2,-1,.,.,.,.,.,.
O=[N+]([O-])c1ccccc1/C=C/C=N/Nc1ccc(S(=O)(=O)Nc2ccc(Cl)cc2)cc1[N+](=O)[O-],4,56*,29,15,13,12,.
O=C1NC(Cc2ccc(O)cc2)c2nc3cc(Cl)ccc3c(=O)n2-c2cc3ccccc3cc21 (centres undefined),0,.,.,.,.,.,.
CC1=CC(=Nc2c(C)n(C)n(-c3ccccc3)c2=O)C=CC1=O,.,69*,19,16,17,8,.
Cc1cc(C)c2oc(-c3ccc(Cl)c(NC(=O)c4ccc(C#N)cc4F)c3)nc2c1,2,69*,-6,-11,-6,-12,.
CCOC(=O)c1c(/N=C/c2ccc(C)cc2O)sc2c1CCN(C)C2,3,44,1,22,11,.,.
COc1cccc(S(=O)(=O)N2C[C@H](O)COC[C@H]3O[C@@H](CC(=O)N4CCN(C)CC4)CC[C@@H]32)c1,-2,.,.,.,.,.,.
